# Test results from PubChem BioAssay AID1347131 (National Center for Advancing Translational Sciences (NCATS), 2019).
# Screen size: about 410,000 compounds; about 2,000 (0.49%) were called active. About 8% were inconclusive and are not listed. The entries come from a sample that favours actives as a whole. Unmarked numbers belong to inactive results. Calls come from the whole dose curve; tested in HEK293 reporter line.
# Experiment: qHTS Assay for Foot and Mouth Disease Virus Antivirals: Primary Screen against the MLPCN compound library; note: nearly all actives have a fitted effect of over 55% in size
# Conditions: FMDV antiviral cell-based qHTS; series mostly up to 57.9 µM; activity, negative = inhibition: at the top concentration
# Potency is the fitted concentration of half-maximal effect.
Structure (SMILES),"activity, negative = inhibition [%]",Potency
COc1ccc2c(c1OC)C(=O)N1c3ccccc3C(=O)N(c3ccccc3F)C21 (centres undefined),-36.1,–
CCN(CC)CCNC(=O)c1nn(-c2ccc(Cl)cc2)c2c1CCc1cc(OC)ccc1-2,-32.1,–
O=S(=O)(Nc1ccc2ccccc2n1)c1ccc2c(c1)CCO2,113,–
Brc1ccccc1CN1CCN(Cc2c[nH]c3ccccc23)CC1,-41.3,–
COc1ccc(CCCc2nnc(SCC(=O)Nc3cccc(C)c3)o2)cc1,-33.1,–
O=C(/C=C/c1ccco1)N1CCN(C/C=C/c2ccccc2)CC1,-36.1,–
Cc1nn2cc(-c3ccc(OC(C)C)cc3)nc2s1,–,14.1 µM (active)
CCOc1ccc(CCNC(=O)COC(=O)COc2cc(C)cc(C)c2)cc1OCC,-24.7,–
Cc1ccc(C)c(N2CCN(C(=O)c3cnn(-c4ccccc4Cl)c3C3CCN(C(=O)OC(C)(C)C)CC3)CC2)c1,-38.2,–
COc1ccc(C(=O)NCC(=O)N2CCN(C(=O)c3ccco3)CC2)cc1[N+](=O)[O-],-58.7,–
O=C(/C=C/Nc1ccc(F)cc1F)c1ccco1,–,10 µM (active)
O=C(NC1CCC(=O)N(CCOc2ccccc2)CC1)OCc1ccccc1 (centres undefined),-29,–
c1nc(NCc2ccc3c(c2)OCO3)c2cc(-c3ccc4c(c3)OCCO4)ccc2n1,-30.8,–
Cc1occc1C(=O)NC1CCCN(Cc2ccc(Cl)cc2)C1 (centres undefined),-36.9,–
O=C(N/N=C/c1ccc2ncccc2c1)c1ccco1,–,14.1 µM (active)
O=C(Nc1cccc(-c2ccc(N3CCCCC3)nn2)c1)C(F)(F)F,–,14.1 µM (active)
Cc1ccccc1CS(=O)(=O)c1cn(CC(=O)N2CCC(C)CC2)c2ccccc12,-30.3,–
CC(=O)N1CCN(c2ccc(NC(=O)c3cccc(F)c3)cc2)CC1,124,–
CCC1(c2ccc(F)cc2)NC(=O)N(CC(=O)Nc2cc(S(=O)(=O)N(C)C)ccc2Cl)C1=O (centres undefined),-31.6,–
COc1cccc(Oc2cnc(N)nc2-c2ccc(OC)cc2O)c1,-31.8,–
Cc1ccc(OCCSc2nc3ccc(NC(=O)c4ccc(F)cc4)cc3s2)cc1,-39.9,–
COc1cc(/C=C2\SC(=S)N(CC(=O)NC(C)(C)C)C2=O)cc(OC)c1OC,-30.8,–

Structure (SMILES),"activity, negative = inhibition [%]",Potency
Cc1nc(-c2cccc(NC(=O)c3ccc(Cl)c(S(=O)(=O)N4CCCC4)c3)c2)cs1,-32.5,–
COc1ccc(-c2csc(N3C(=O)CNC3=S)n2)cc1,–,10 µM (active)
Cc1cc(C)nc(NS(=O)(=O)c2ccc(-n3cccc3)cc2)n1,116,–
Cc1ccc(-c2nc3cc(NC(=O)C(C)C)ccc3o2)cc1C,–,22.4 µM (active)
CCOc1ccc(-c2nnc(-c3cccs3)o2)cc1,–,15.8 µM (active)
N#Cc1ccccc1Sc1ccccc1C(=O)OCC(=O)NC12CC3CC(CC(C3)C1)C2,-33.5,–
COC(=O)c1ccc2nc(-c3ccc(C#N)cc3)c(Cc3ccsc3)n2c1,-30.6,–
COc1cccc(CNC(=O)Cn2cc3c(n2)-c2c(oc(C(=O)N4CCOCC4)c2C)CC3)c1,-31.3,–
COc1ccc(S(=O)(=O)Nc2nc3ccccc3s2)cc1,118,–
CCOc1cccc2cc(C(=O)NC(C)c3ccccc3)c(=N)oc12 (centres undefined),-32,–
COc1ccccc1NC(=O)c1c(N=Cc2cccc([N+](=O)[O-])c2)cnn1C,-31.2,–
CN(C)c1ccc(N/C=C/C(=O)c2ccco2)cc1,–,8.91 µM (active)
Cc1ccc(-n2ncc3c(NC4CCCC4)ncnc32)cc1,–,12.6 µM (active)
COc1ccc(C(=O)Nc2ccc(N3CCN(C(=O)c4ccccc4C)CC3)cc2)cc1,-19.6,–
CN(C(=O)OC(C)(C)C)c1ccc(-c2nc3ccccc3s2)cc1,-100,–
CCOCCCNC(=S)N1CCN(c2nc(-c3ccccc3)cs2)CC1,-30.3,–
COc1ccc(NS(=O)(=O)c2cc(NC(=O)c3ccc(=O)[nH]c3)ccc2N2CCOCC2)cc1,102,–
CCc1noc(C)c1C(=O)Nc1nc(-c2ccc(Cl)cc2Cl)c(C)s1,-34.7,–
Cc1cccc(-n2nnnc2SCC(=O)NCC2CCCO2)c1 (centres undefined),-30.1,–
CCn1c(N2CCN(S(=O)(=O)c3ccccc3C(F)(F)F)CC2)nc2ccccc21,-46.9,–
Cc1ccc(C(=O)Nc2cc(-c3nc4cc(Cl)ccc4o3)ccc2C)c(C)c1,-31.2,–
Cc1ccc(-c2ccnc3nc(Sc4ncc(C(F)(F)F)cc4Cl)nn23)cc1,-40.4,–

Structure (SMILES),"activity, negative = inhibition [%]",Potency
Brc1ccc(-c2cn3ccccc3n2)cc1,–,11.2 µM (active)
CSc1ccccc1OCc1cc(C(=O)NCC(C)(C)N2CCOCC2)no1,-23.1,–
COc1ccc(-c2cc(-c3ccccc3O)[nH]n2)cc1,-68.9,–
O=C(COc1ccc(Oc2ccccc2)cc1)NCc1cn2ccccc2n1,-32.5,–
CSc1nc(Nc2ccc(C)cc2C)cc(-c2ccccc2)n1,-34.8,–
Cc1ccc(S(=O)(=O)Nc2c(C)cc([N+](=O)[O-])cc2C)cc1,-33.5,–
O=C(Nc1ccc(N2CCOCC2)c(Cl)c1)c1c(F)c(F)c(F)c(F)c1F,-42.1,–
c1ccc(-c2cn3c(n2)-c2ccccc2C3)cc1,–,7.94 µM (active)
COc1ccc(C)cc1NC(=O)C1CCN(S(=O)(=O)c2ccccc2)CC1,-30.9,–
COc1ccc(-c2nsc3c(N4CCCCC4C)ncnc23)cc1 (centres undefined),-96.6,–
N#C/C(=C\c1ccc(OCc2ccc(C(=O)O)cc2)cc1)C(=O)N1CCOCC1,–,10 µM (active)
CC(C)CC(=O)Nc1nnc(SCC(=O)Nc2ccc(F)cc2)s1,-44.4,–
C=CC[C@@H](Cc1ccc(F)cc1)C(=O)OC[C@H]1CCCN1C(=O)[C@@H](CC=C)CC(=O)N(CCO)Cc1ccccc1,-34.2,–
c1ccc(Sc2cccc3ccccc23)c(CNC2=NCCN2)c1,-36.1,–
COc1cc2c(cc1NC(=O)c1cc(-c3ccncc3)nc3ccccc13)oc1ccccc12,-31.8,–
COc1cccc(/C=N/NC(=O)c2nc(-c3ccccc3)cc(-c3ccccc3)n2)c1,-37.4,–
Cc1cccnc1Nc1nc(-c2ccccn2)cs1,–,11.2 µM (active)
Cc1nc(SCC(=O)NCCc2ccccc2)nc(C)c1C,-17.8,–
Fc1ccccc1-c1csc(=Nc2cccnc2)n1CCCn1ccnc1,-40,–
COc1ccc([N+](=O)[O-])cc1NC(=O)C(C)OC(=O)C1CCCC1 (centres undefined),-48.6,–
